{
  "source": "PubChem BioAssay",
  "note": "Calls of active or inactive are those of the source. How the calls were made is not given here.",
  "data": [
    {"biological_target": "Pantothenate synthetase (Mycobacterium tuberculosis (strain ATCC 25618 / H37Rv)) (UniProt P9WIL5)", "sequence (P9WIL5 whole entry, looked up)": "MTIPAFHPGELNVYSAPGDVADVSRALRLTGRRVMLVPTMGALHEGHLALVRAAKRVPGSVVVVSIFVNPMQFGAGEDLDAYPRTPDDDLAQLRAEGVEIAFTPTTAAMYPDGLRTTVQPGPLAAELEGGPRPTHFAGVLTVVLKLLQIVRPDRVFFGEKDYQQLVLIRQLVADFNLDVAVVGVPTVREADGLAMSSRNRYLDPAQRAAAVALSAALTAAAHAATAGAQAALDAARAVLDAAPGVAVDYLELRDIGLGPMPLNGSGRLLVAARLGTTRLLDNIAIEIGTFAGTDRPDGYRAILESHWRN", "experiment": "Coupled enzyme confirmation of inhibitors against recombinant Mtb PanC (AID 375);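 further: 0% = full reaction with vehicle and 100% = no enzyme background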", "conditions": "coupled enzyme assay; at 10 µM, active compounds read high", "values": [
      {"molecule": "CCOC(=O)C1CN(S(=O)(=O)c2ccc(C)cc2)CCN1S(=O)(=O)c1ccc(C)cc1", "note": "(stereo not given)", "inhibition": "0% (inactive)"},
      {"molecule": "O=C(CCSc1nccn1Cc1ccccc1)N1CCOCC1", "inhibition": "0% (inactive)"},
      {"molecule": "CC(=O)Nc1c(O)[nH]c2ccccc12", "inhibition": "0% (inactive)"},
      {"molecule": "Clc1ccc(-n2ncc3c(NCCCn4ccnc4)ncnc32)cc1", "inhibition": "0% (inactive)"},
      {"molecule": "Cc1ccccc1S(=O)(=O)Cc1ccc(C(=O)NCc2cccnc2)o1", "inhibition": "0% (inactive)"},
      {"molecule": "COCCn1c(SCC(=O)N(C(C)C)C(C)C)nnc1-c1cc2ccccc2cc1O", "inhibition": "0% (inactive)"},
      {"molecule": "C=CCN1C(=O)/C(=C2/Sc3ccccc3N2C)SC1=Nc1c(C)n[nH]c1C", "inhibition": "1% (inactive)"},
      {"molecule": "CCCC(=O)Nc1ccc(C(=O)O)cc1NC(=O)CCC", "inhibition": "0% (inactive)"},
      {"molecule": "COc1ccccc1N1CCN(C(=O)c2ccc(CS(=O)(=O)c3ccccc3OC)o2)CC1", "inhibition": "8% (inactive)"},
      {"molecule": "O=C(NCc1cccs1)C1CC(=O)N(C2CCCC2)C1", "note": "(stereo not given)", "inhibition": "2% (inactive)"},
      {"molecule": "Clc1ccc(C2Nc3ccccc3-n3cccc32)cc1", "note": "(stereo not given)", "inhibition": "0% (inactive)"},
      {"molecule": "O=c1cc(CSc2nnc(COc3ccc(Cl)cc3)o2)c2ccccc2[nH]1", "inhibition": "3% (inactive)"},
      {"molecule": "O=C(CSc1nnnn1-c1ccccc1)Nc1ccc(Cl)cc1", "inhibition": "0% (inactive)"},
      {"molecule": "Cc1ccccc1-c1nc(Cc2ccccc2)no1", "inhibition": "1% (inactive)"},
      {"molecule": "O=C(COc1ccc(S(=O)(=O)NC2CCCCC2)cc1)NCc1ccccn1", "inhibition": "0% (inactive)"},
      {"molecule": "COc1ccc(-c2c(=O)n(OCc3ccccn3)c3ccccc3[n+]2[O-])cc1OC", "inhibition": "3% (inactive)"},
      {"molecule": "CC1(C)C(=O)Nc2ccccc2N1C(=O)COC(=O)Cn1cnc2ccccc2c1=O", "inhibition": "0% (inactive)"},
      {"molecule": "O=C1CC(c2ccco2)CC(O)=C1C=NCC1NCCc2ccccc21", "note": "(stereo not given)", "inhibition": "0% (inactive)"},
      {"molecule": "N#CCC(=O)N1CCn2c1nc1ccccc12", "inhibition": "0% (inactive)"},
      {"molecule": "O=C(NCCN1C(=O)C2C3C=CC(C3)C2C1=O)N1CCCCC1", "note": "(stereo not given)", "inhibition": "0% (inactive)"},
      {"molecule": "O=S(=O)(c1ccccc1)N1CCSC1c1ccco1", "note": "(stereo not given)", "inhibition": "3% (inactive)"},
      {"molecule": "N#Cc1cc2ccc(N3CCOCC3)cc2cc1C#N", "inhibition": "0% (inactive)"},
      {"molecule": "COc1cc2c(cc1OC)-c1cc(Nc3ccc4c(c3)OCCO4)nc(=O)n1CC2", "inhibition": "2% (inactive)"},
      {"molecule": "S=c1[nH]nc(-c2ccccc2)n1C1C=CCCC1", "note": "(stereo not given)", "inhibition": "0% (inactive)"},
      {"molecule": "CCOc1ccc(-c2cc(C(=O)N3CCN(c4ccccn4)CC3)c3ccccc3n2)cc1", "inhibition": "2% (inactive)"},
      {"molecule": "CCNc1ccc2c(Cl)cc(=O)oc2c1", "inhibition": "5% (inactive)"},
      {"molecule": "CCc1ccc(NC(=O)c2cc(-c3ccco3)on2)cc1", "inhibition": "4% (inactive)"},
      {"molecule": "CCOc1ccccc1C(=O)NC(C)c1ccc2c(c1)OCO2", "note": "(stereo not given)", "inhibition": "0% (inactive)"},
      {"molecule": "COc1cc2c(cc1OC)C(C)N(C(=O)Cn1ncc3c1-c1ccccc1OC3)CC2", "note": "(stereo not given)", "inhibition": "0% (inactive)"},
      {"molecule": "COc1ccc(C2C(C#N)=C(N)OC3=C2C(=O)CC(C)C3)c(OC)c1OC", "note": "(stereo not given)", "inhibition": "0% (inactive)"},
      {"molecule": "N#CC1=C(N)Oc2c(ccc3cccnc23)C1c1cccnc1", "note": "(stereo not given)", "inhibition": "0% (inactive)"},
      {"molecule": "O=C1N(c2ccccc2)C2CS(=O)(=O)CC2N1c1ccc(Br)cc1", "note": "(stereo not given)", "inhibition": "0% (inactive)"},
      {"molecule": "O=C(CSc1nc(O)c(Cc2ccccc2)c(=O)[nH]1)Nc1ccccc1", "inhibition": "0% (inactive)"},
      {"molecule": "CCn1c(SCC(=O)Nc2cc(C)ccc2C)nc2c(c1=O)SC(C)C2", "note": "(stereo not given)", "inhibition": "0% (inactive)"},
      {"molecule": "Nc1nnc(-c2cccc(Cl)c2Cl)c(N)n1", "inhibition": "2% (inactive)"},
      {"molecule": "N#CC1=C(SCC(=O)c2cc3ccccc3oc2=O)NC(=O)C(C#N)C12CCCC2", "note": "(stereo not given)", "inhibition": "0% (inactive)"},
      {"molecule": "CCOC(=O)C1=C(C)N(C)C(=O)NC1c1ccccc1OC", "note": "(stereo not given)", "inhibition": "0% (inactive)"},
      {"molecule": "Cc1ccccc1C(=O)N1CCC(C(=O)Nc2ccc(S(=O)(=O)N3CCCC3)cc2)CC1", "inhibition": "3% (inactive)"},
      {"molecule": "CCOC(=O)c1ccc2[nH]c(C)c(CN3CCN(C)CC3)c(=O)c2c1", "inhibition": "0% (inactive)"},
      {"molecule": "COC(=O)CN1C(=O)C(O)(CC(=O)c2ccc(C)cc2)c2cc(Br)ccc21", "note": "(stereo not given)", "inhibition": "2% (inactive)"}
    ]}
  ]
}
